Legend:
Experiment in all cases: log2 ratio of Biotin-Ahx-Ub-VS probe labelling (fragment/DMSO); higher = less target engagement (more negative = stronger competition), active = hit call of the paper (q ≤ 0.05, log2 ratio ≤ -1)
Settings in all cases: compound concentration: 200 uM; treatment time: 3 h
USP42 = biological target: T1, USP42 (UniProt Q9H9J4)
T1 sequence (whole entry): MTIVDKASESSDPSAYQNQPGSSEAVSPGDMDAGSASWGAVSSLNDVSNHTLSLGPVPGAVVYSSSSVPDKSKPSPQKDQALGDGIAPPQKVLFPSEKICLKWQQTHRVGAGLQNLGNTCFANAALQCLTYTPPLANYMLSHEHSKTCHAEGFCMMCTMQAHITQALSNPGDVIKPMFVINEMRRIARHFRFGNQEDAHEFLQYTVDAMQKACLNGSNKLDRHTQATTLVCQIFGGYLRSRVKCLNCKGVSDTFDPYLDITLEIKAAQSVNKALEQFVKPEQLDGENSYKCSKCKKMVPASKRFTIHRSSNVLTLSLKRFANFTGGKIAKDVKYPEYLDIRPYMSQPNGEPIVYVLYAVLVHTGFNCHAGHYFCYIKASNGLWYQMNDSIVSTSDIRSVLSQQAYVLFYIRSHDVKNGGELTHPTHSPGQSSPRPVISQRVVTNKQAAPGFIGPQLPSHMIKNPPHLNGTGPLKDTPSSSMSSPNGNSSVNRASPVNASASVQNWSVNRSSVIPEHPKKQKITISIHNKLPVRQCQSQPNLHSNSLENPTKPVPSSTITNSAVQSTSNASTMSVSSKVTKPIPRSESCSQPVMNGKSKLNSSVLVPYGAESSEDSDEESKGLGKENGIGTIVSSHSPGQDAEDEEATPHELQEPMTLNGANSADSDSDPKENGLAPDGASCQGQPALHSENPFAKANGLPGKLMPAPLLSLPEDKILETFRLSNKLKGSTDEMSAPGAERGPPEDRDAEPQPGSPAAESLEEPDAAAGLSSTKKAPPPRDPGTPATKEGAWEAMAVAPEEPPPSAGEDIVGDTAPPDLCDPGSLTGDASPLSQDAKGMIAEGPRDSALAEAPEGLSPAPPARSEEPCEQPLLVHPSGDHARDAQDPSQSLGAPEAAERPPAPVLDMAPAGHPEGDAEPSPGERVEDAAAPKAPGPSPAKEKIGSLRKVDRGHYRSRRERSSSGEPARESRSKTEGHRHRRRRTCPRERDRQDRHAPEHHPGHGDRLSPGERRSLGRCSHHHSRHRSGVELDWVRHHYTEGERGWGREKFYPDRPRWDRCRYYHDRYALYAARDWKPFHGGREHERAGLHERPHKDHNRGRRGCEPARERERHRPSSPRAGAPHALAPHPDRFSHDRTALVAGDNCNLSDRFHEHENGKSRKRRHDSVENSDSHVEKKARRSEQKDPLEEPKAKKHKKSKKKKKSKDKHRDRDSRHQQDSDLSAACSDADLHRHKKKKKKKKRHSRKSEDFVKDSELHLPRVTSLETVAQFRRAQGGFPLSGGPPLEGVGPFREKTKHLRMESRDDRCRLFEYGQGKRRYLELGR
In short: (§1)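 In triplicate, 495 µg of HEK293T lysate per sample was incubated with fragment at 200 µM or vehicle for 3 h. Biotin-Ahx-Ub-VS was then added to 0.5 µM final for 1 h, and labelled DUBs were captured with NeutrAvidin, digested with LysC and trypsin, and measured by diaPASEF LC-MS/MS. Data are average log2 fragment/vehicle ratios by unpaired t-test from global-median-normalised Spectronaut label-free quantities, restricted to proteins with ≥2 unique peptides.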

USP46 = USP46 (UniProt P62068)
Chain of USP46 (P62068 whole entry): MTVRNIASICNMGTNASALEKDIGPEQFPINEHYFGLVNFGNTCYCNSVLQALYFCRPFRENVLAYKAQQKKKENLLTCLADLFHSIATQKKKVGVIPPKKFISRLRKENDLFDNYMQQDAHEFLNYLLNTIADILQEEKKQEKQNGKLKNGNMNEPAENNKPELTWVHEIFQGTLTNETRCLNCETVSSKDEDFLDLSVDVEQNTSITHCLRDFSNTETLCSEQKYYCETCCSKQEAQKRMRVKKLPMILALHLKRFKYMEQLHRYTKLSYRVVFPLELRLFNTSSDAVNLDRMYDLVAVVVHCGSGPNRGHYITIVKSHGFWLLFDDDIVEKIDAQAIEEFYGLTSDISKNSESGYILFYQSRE
In short: as §1

USP47 = biological target: T2, USP47 (UniProt Q96K76)
T2 sequence (whole entry): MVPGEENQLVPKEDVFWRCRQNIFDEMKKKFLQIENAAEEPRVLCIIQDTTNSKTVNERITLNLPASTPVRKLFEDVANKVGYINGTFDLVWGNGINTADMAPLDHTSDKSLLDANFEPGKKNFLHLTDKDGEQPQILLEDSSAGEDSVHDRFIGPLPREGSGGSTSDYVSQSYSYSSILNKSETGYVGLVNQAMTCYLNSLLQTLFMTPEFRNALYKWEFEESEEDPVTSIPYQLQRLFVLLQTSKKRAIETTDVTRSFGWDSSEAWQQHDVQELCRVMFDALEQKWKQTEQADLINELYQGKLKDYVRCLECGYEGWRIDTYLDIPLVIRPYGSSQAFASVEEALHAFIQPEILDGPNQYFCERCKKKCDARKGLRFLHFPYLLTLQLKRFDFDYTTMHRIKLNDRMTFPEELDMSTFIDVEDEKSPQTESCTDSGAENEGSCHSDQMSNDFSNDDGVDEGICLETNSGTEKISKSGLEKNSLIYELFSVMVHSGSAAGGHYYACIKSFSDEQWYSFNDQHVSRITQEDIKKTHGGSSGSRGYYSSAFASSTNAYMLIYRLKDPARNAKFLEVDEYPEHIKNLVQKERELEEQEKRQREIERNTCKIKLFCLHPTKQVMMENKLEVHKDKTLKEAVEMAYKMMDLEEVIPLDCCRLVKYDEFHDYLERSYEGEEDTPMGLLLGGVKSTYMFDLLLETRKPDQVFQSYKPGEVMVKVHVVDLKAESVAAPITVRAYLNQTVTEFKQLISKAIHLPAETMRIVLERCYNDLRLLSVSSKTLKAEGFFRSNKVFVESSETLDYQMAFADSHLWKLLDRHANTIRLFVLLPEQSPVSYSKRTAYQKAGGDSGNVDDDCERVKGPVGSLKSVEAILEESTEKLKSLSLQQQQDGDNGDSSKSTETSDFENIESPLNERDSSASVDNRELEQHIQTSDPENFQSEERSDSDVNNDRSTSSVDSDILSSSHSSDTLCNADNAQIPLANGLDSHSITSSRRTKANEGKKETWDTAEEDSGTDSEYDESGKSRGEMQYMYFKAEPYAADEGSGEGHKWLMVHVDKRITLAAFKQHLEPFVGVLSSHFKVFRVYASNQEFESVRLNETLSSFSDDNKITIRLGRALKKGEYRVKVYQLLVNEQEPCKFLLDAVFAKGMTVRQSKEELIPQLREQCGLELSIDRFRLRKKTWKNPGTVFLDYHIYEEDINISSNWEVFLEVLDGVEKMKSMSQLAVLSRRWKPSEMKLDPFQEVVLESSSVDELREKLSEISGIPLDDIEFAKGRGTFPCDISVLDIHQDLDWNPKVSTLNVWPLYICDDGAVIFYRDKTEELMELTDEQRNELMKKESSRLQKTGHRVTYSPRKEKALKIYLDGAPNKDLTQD
In short: as §1

USP48 = biological target: T3, USP48 (UniProt Q86UV5)
T3 sequence (whole entry): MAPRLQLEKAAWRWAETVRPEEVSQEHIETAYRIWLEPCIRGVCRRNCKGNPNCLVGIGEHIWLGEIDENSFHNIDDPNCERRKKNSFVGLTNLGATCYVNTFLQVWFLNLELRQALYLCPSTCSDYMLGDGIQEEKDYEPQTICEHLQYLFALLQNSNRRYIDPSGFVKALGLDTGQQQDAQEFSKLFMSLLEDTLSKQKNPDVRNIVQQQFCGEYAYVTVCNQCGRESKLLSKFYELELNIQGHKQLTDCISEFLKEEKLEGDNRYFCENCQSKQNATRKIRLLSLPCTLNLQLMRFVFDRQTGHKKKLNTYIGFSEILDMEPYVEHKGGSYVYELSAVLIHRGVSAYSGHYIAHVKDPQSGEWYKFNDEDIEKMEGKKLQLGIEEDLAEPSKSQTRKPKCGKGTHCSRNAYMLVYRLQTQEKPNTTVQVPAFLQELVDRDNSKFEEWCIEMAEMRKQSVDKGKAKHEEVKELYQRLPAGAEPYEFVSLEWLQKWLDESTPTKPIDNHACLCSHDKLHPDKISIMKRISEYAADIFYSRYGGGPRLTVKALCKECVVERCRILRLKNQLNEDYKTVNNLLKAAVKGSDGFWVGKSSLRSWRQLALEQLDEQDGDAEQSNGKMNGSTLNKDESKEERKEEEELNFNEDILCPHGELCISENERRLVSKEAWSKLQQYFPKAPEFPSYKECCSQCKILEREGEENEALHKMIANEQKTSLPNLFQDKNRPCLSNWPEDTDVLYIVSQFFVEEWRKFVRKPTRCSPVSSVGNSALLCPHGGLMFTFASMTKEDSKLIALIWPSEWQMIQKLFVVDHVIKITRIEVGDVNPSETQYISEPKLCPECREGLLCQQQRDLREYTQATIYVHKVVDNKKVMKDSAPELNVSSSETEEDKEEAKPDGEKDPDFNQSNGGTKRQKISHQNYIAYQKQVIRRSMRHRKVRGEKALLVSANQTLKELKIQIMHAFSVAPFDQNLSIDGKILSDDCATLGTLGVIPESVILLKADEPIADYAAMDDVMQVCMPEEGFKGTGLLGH
In short: as §1

USP5 = biological target: T4, USP5 (UniProt P45974)
T4 sequence (whole entry): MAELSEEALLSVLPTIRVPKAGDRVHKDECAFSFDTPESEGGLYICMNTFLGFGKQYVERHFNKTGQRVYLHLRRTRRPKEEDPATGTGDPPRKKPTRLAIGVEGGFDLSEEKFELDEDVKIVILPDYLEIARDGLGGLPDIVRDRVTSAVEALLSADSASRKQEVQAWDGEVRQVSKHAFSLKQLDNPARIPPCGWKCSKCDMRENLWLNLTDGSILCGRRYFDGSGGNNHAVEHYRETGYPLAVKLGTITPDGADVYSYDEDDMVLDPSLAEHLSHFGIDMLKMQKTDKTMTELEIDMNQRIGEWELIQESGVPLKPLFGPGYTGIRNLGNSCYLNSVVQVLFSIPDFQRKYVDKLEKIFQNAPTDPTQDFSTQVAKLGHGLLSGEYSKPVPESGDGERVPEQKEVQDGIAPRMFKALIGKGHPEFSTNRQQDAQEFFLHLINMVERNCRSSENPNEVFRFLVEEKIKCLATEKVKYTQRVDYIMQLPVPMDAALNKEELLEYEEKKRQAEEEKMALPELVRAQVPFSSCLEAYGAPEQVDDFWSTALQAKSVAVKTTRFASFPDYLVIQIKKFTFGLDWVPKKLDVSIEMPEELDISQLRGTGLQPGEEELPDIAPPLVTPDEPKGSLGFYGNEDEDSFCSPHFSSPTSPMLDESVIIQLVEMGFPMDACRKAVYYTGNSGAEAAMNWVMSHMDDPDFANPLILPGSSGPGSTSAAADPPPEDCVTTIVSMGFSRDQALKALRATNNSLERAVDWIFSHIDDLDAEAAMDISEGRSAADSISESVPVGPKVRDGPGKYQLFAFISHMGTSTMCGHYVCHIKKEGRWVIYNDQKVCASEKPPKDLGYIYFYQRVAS
In short: as §1

USP54 = USP54 (UniProt Q70EL1)
Chain of USP54 (Q70EL1 whole entry): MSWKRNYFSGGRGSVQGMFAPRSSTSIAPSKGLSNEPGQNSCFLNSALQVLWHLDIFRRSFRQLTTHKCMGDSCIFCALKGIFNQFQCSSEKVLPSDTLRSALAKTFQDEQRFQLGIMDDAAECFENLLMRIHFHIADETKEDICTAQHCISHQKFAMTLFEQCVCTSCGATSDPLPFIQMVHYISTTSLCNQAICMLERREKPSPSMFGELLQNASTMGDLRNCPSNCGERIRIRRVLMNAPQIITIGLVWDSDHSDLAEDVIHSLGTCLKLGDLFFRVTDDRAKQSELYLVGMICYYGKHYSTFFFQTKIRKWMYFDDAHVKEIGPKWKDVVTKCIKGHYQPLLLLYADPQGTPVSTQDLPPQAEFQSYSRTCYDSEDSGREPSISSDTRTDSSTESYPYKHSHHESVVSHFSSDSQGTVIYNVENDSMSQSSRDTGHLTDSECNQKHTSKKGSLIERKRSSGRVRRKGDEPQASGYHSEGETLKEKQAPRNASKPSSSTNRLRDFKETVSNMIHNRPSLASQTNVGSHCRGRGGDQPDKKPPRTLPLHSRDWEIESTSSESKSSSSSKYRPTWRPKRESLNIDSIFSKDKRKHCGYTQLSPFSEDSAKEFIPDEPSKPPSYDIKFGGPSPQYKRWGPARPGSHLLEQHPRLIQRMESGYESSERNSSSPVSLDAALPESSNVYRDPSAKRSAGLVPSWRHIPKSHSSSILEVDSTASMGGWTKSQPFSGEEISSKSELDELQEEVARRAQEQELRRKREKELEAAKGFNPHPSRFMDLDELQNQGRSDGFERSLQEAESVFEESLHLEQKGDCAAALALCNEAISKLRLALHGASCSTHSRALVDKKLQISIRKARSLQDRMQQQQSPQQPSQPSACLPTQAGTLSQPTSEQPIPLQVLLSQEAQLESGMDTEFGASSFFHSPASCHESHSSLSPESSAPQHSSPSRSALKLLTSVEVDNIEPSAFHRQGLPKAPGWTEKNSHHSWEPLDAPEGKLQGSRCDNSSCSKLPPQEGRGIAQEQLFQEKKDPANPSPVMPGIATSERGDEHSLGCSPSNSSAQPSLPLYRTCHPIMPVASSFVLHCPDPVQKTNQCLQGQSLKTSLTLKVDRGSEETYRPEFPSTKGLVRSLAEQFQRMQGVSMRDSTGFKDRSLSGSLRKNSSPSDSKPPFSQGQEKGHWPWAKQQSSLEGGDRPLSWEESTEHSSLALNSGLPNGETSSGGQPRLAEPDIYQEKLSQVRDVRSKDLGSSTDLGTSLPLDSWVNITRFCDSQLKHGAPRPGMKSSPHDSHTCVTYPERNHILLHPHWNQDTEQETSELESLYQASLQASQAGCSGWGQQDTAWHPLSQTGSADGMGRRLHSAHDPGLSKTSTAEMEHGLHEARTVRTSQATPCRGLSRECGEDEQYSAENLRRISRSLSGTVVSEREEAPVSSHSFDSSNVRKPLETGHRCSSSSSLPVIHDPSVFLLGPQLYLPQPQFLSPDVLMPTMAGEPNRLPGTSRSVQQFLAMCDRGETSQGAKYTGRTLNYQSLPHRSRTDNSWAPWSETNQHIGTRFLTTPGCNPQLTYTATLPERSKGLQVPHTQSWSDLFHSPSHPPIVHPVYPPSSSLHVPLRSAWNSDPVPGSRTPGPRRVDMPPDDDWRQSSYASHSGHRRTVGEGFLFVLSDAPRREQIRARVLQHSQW
In short: as §1

USP7 = USP7 (UniProt Q93009)
Chain of USP7 (Q93009 whole entry, looked up): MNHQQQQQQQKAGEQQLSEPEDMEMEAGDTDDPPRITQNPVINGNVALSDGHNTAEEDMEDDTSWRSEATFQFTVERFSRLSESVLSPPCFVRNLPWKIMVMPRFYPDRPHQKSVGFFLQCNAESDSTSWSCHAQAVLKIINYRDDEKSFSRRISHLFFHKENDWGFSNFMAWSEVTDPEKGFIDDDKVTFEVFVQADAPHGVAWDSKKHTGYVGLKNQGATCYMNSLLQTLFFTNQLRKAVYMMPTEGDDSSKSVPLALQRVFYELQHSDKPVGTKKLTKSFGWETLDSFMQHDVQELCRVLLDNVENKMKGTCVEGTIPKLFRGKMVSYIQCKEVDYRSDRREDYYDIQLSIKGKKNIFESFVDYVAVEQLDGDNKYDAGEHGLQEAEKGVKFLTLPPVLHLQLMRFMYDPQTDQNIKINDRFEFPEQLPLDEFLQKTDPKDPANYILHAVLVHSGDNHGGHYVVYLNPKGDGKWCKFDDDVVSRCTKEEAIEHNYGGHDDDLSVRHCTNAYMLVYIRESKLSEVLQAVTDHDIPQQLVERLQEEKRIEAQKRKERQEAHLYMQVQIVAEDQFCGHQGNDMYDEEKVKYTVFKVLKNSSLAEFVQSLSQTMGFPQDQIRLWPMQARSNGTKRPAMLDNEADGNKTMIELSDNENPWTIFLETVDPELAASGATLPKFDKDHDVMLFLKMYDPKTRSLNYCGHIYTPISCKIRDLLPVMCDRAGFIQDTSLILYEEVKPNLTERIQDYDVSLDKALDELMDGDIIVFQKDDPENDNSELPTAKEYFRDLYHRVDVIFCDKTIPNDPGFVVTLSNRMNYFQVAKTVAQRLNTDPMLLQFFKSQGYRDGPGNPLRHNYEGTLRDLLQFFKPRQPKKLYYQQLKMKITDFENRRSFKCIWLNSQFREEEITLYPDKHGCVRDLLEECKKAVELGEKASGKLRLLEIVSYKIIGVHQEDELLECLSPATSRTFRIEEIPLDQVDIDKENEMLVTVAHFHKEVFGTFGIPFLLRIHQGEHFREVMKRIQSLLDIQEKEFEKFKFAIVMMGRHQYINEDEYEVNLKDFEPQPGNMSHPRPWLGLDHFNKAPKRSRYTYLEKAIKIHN
In short: as §1

USP8 = biological target: T5, USP8 (UniProt P40818)
T5 sequence (whole entry): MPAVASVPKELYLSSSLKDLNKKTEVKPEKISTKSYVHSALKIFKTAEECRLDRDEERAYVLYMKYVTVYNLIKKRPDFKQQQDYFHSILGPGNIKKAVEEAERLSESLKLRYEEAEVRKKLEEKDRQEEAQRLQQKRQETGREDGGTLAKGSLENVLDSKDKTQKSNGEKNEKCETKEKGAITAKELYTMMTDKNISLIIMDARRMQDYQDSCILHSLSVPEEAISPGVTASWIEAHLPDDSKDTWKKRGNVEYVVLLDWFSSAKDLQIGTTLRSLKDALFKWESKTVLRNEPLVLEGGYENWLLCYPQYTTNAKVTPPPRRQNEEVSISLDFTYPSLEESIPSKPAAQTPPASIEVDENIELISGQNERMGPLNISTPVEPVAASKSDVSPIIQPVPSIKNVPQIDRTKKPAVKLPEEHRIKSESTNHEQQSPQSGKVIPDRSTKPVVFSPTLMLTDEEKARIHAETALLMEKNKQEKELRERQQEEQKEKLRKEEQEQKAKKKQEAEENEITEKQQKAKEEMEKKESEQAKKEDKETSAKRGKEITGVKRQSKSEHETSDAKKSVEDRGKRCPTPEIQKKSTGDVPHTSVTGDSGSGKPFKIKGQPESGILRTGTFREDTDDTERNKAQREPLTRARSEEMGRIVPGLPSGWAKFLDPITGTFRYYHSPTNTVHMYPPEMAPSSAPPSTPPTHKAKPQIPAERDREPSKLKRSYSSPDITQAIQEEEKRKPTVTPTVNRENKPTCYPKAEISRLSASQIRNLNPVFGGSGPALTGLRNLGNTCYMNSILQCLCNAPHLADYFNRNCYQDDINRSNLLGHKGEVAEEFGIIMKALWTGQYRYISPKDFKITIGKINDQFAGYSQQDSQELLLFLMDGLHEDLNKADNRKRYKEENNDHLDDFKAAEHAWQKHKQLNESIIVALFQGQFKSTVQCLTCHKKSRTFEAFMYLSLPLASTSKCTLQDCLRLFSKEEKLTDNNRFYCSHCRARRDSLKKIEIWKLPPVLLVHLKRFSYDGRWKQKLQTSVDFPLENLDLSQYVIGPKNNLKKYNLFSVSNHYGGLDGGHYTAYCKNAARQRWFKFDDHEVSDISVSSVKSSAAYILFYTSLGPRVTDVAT
In short: as §1

USP9X = USP9X (UniProt Q93008)
In short: as §1

UniProt O00487 = biological target: UniProt O00487
Chain of UniProt O00487 (O00487 whole entry): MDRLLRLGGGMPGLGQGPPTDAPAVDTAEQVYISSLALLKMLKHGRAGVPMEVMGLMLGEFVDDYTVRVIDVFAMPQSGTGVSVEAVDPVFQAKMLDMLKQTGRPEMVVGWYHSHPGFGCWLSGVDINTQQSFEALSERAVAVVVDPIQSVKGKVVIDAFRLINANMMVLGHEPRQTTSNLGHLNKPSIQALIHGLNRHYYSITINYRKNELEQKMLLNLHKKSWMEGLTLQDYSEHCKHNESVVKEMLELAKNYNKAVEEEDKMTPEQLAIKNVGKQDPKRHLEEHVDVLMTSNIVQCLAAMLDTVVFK
In short: as §1

Measured: log2 ratio of Biotin-Ahx-Ub-VS probe labelling

CN(C)C(=O)c1ccc(CNC(=O)CCl)cc1
inactive: USP42 -0.0843 | USP46 0.181 | USP47 0.119 | USP48 0.0435 | USP5 0.373 | USP54 0.152 | USP7 0.103 | USP8 -0.341 | USP9X 0.002 | UniProt O00487 -0.101

— the supplement of paper PMC11732987, “Enantioselective OTUD7B fragment discovery through chemoproteomics screening and high-throughput optimisation” (Communications Chemistry, 2025)
